High-throughput results from PubChem.
Rows were chosen to be rich in hits. Some 4% of all compounds tested hit in one or more screens of this group.
HIF-2a block: inhibitors of HIF-2a; 786-0 RCC cells HIF-2a reporter, luciferase luminescence, overnight; inhibition, % at 18.8 µM; actives 0.72% (n = 360,000); AID 624352;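 active = inhibition of the luminescence signal of 40% or more relative to plate controls, in a single-dose primary screen at 18.75 µM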
CF NFkB inh: inhibitors of cystic fibrosis induced NF-kB. actives 0.86% (n = 360,000). inhibition, % at 5 µM. KKLEB NF-kB-GFP reporter, PAF-induced, GFP fluorescence overnight;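 active = at least 50% inhibition at 5 µM, scaled per plate between neutral and stimulator controls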;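 note: PAF is a Pseudomonas aeruginosa culture filtrate used as stimulus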
Peg3 prom inh: inhibitors of Peg3 promoter. HeLa PEG-Prom luciferase reporter, luminescence, overnight. actives 1.7% (n = 360,000). inhibition, % at 20 µM;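 active = inhibition of at least 50% at 20 µM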
KKLEB tox: counter-screen for CF NF-kB inhibitors: cytotoxicity; activity change (cytotoxicity), % at 5 µM; KKLEB CF airway cells viability, ATPlite luminescence, overnight; active compounds read low; cells stimulated with P. aeruginosa culture filtrate; actives 0.36% (n = 360,000); AID 602141;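 active = corrected activity change at or below -50% at 5 µM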
TWEAK Fn14 block: inhibitors of TWEAK-Fn14 interaction signaling. AID 1159606. actives 2% (n = 360,000). TWEAK-stimulated Fn14 reporter cells, luciferase luminescence, 8 h. inhibition, % at 10 µM; in the data active = inhibition above about 50%
TROY NFkB inh: TROY signaling inhibition; actives 0.98% (n = 360,000); inhibition, % at 10 µM; AID 1347056; Q293 LMP1-TROYcd NF-kB luciferase reporter, 4 h;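 active = compounds whose plate-normalised and pattern-corrected inhibition of the luciferase reporter signal at the single screening dose is 50% or more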
A number is an active result; i = inactive; nt = not tested or not shown.

SMILES	HIF-2a block	CF NFkB inh	Peg3 prom inh	KKLEB tox	TWEAK Fn14 block	TROY NFkB inh
COc1cccc(CN2CC(C(=O)N3CCN(c4ccc(Cl)cc4)CC3)CCC2=O)c1 (configuration not stated)	i	i	i	i	i	i
CC(C)C[C@@H]1CN(CCCC[C@H]2CNC(=O)C(=O)N2CCC2CCCCC2)C(=O)C(=O)N1CCC1CCCCC1	i	nt	nt	nt	60.7	i
CCCCC(CCCC)=N/N=C/c1c(O)n(CC)c2cc(C3=NNC(=O)CC3)ccc12	i	i	i	i	i	i
Cc1ccc(S(=O)(=O)n2nc(C)cc2C)cc1	i	i	i	i	i	i
O=C1[C@H](Oc2ccccc2)[C@@H](c2ccccc2)N1c1ccncc1	i	i	i	i	65.0	56.4
COc1cc2cnc(-c3ccccc3)c(-c3ccc(C(F)(F)F)cc3)c2cc1OC	i	i	64	i	i	i
Cc1ccc(S(=O)(=O)CCC(=O)c2cccc([N+](=O)[O-])c2)cc1	i	i	110	i	i	i
Cc1c(CCC(=O)NCCCCCC(=O)O)c(=O)oc2c(C)c3oc4c(c3cc12)CCCC4	i	i	i	i	i	i
CCCC(=O)N(Cc1cc(=O)[nH]c2ccccc12)c1ccccc1	i	i	i	i	i	i
Cc1nn(Cc2cccc(C(=O)NCC(C)C)c2)c(C)c1Br	i	i	i	i	i	i
O=C(Nc1nc(-c2ccc3c(c2)OCCO3)cs1)c1ccc(Br)o1	i	i	i	i	i	54.7
COc1ccc(-c2oc(=O)c3cc(OC)c(OC)cc3c2-c2ccc3c(c2)OCO3)cc1	i	i	i	i	i	i
COc1cc(/C=N/NC(=S)Nc2cccc(C(=O)O)c2)ccc1O	43.3	i	i	i	i	i
C=CCn1c(SCC(=O)Nc2sccc2C(N)=O)nc2sc(CC)cc2c1=O	i	i	57	i	72	i
C=CCSC1=NC(=O)/C(=C/c2cccs2)S1	i	i	53	i	i	i
OC(CNC1CCCCC1)CON=C1CCSc2c(Cl)cccc21 (configuration not stated)	i	i	96	i	i	i
Cc1ccnc(Nc2nc3ccccc3o2)n1	i	i	i	i	80	i
COc1ccc(-c2nn(-c3ccccc3)cc2C(=O)NC(=S)NNC(=O)c2ccncc2)cc1	i	i	i	i	60.2	i
CCCOc1ccc(-c2nn(-c3ccccc3)cc2/C=C2\SC(N)=NC2=O)cc1	i	i	i	i	i	i
CC1CCN(CCCn2c(SCC(=O)Nc3ccccc3Cl)nc3ccccc3c2=O)CC1	i	i	i	i	i	i
CCOc1ccc(NS(=O)(=O)c2ccc(C(=O)NCc3ccccn3)cc2)cc1	i	i	i	i	i	i
COc1cc(OC)c2c(-c3cccc(-c4sccc4C(C)=O)c3)cc(=O)oc2c1	i	59.9	i	i	i	i
Cc1ccc(NC(=O)C(=O)Nc2ccccn2)cc1	i	i	i	i	86	57
O=c1cc(N2CCCCC2)[nH]c(=O)n1C1CCCCC1	i	i	i	i	i	i
CC(C)c1ccc(S(=O)(=O)/N=C2/C=C(Sc3ncn[nH]3)C(=O)c3ccccc32)cc1	49	84	64	i	92	62
SMILES	HIF-2a block	CF NFkB inh	Peg3 prom inh	KKLEB tox	TWEAK Fn14 block	TROY NFkB inh
Cc1c(NS(=O)(=O)c2cc([N+](=O)[O-])ccc2Cl)c(=O)n(-c2ccccc2)n1C	i	i	i	i	i	i
COc1ccccc1C=NNC(=O)NN=Cc1ccccc1OC	i	i	i	i	i	i
CCN1CCN(S(=O)(=O)c2ccc(Cl)c(C(=O)N(C)Cc3ccc(Cl)cc3Cl)c2)CC1	i	i	i	i	i	i
Cc1cc(NC(=O)CSc2nc3c(sc4ccccc43)c(=O)n2CCc2ccccc2)n[nH]1	i	i	i	i	i	i
O=C1/C(=C/c2ccccn2)COc2ccccc21	i	i	i	i	i	i
O=c1cc(CSc2ccc(Cl)cc2)nc(-c2ccccn2)[nH]1	i	i	91	i	106	i
CCOc1ccc(N(CC(=O)NC2CCCC2)C(=O)c2ccc(C)s2)cc1	i	i	i	i	i	i
CC(=O)c1cccc(NC(=O)CSc2nc3ccccc3c(=O)n2CCCN2CCOCC2)c1	i	i	i	i	i	i
